# Out of some 360,000 compounds screened, about 810 (0.23%) were called active. Rule as the data show it: active = potentiation above about 50%; inconclusive = mostly about 30% to 49%; inactive = weaker than that. The entries come from a sample that favours actives as a whole.
# Biological target: D(2) dopamine receptor (Homo sapiens) (UniProt P14416)
# Experiment: Beta-Arrestin HTS for Positive Allosteric Modulators of the Human D2 Dopamine Receptor: Potentiators
# Conditions: DiscoveRx D2 beta-arrestin cells, luminescence, 90 min; stronger effect = higher value; 100% = 57 uM dopamine signal
# From the text: There is great interest in identifying small molecule ligands for G-protein coupled receptors (GPCRs) as nearly 50% of all FDA-approved drugs target these important receptor proteins. […] Amongst the dopamine receptors (DARs), the D2 is arguably one of the most validated drug targets in neurology and psychiatry. For instance, all receptor-based antiparkinsonian drugs primarily work via stimulating the D2 DAR, whereas all FDA-approved antipsychotic agents are antagonists of this receptor. The D2 DAR is also therapeutically targeted in other disorders such as restless legs syndrome, tardive dyskinesia, Tourette's syndrome, and hyperprolactinemia.
# To this end, a miniaturized qHTS screen was developed to be screened against the Molecular Libraries Small Molecule Repository (MLSMR). This assay seeks to identify potentiators against the D2 DAR.
# NIH Molecular Libraries Probe Production Network [MLPCN]
# NIH Chemical Genomics Center [NCGC]
# PI Name: David Sibley, National Institutes of Neurological Disorders and Stroke
# DiscoveRx D2 cells were thawed from frozen stock and seeded at 2,100 cells/ 3 uL/well media (DiscoveRx Plating Reagent 2) with MultiDrop Combi dispenser (Thermo Scientific, Logan, UT) onto white tissue culture treated 1536-well Aurora plates (Brooks Automation, Chelmsford, MA) and allowed to attach overnight at 37 deg C, 5% CO2. Next, 23 nL/well of compound solutions in DMSO were added with a pintool transfer (Kalypsis, San Diego, CA). As the positive control, 1 uL/well dopamine (EC100, 57 uM final concentration) diluted in buffer (HBSS + 10 mM HEPES + SMB + 0.1 %Tween-20) was dispensed to 1 column of each plate. EC20 (Dopamine at 50 nM final concentration) was dispensed to the rest of the plate except columns 1 &2 which were used as negative control (EC=0, buffer only), 1 uL/well as well. The cells were stimulated by compounds and dopamine for 90 minutes at 37 deg C, 5% CO2, after which 1.5 uL/well of DiscoveRx detection reagent was added with BioRAPTR FRD dispenser. The detection reagent was prepared by mixing of Galacton Star Substrate, Emerald II solution and PathHunter buffer (supplied by the assay kit) together at 1:5:19 proportion accordingly just prior to dispensing. The plates were incubated at ambient temperature for 1 hour and then the luminescent signal was read on ViewLux plate reader (PerkinElmer, Waltham, MA).
# D(2) dopamine receptor (Homo sapiens), sequence (P14416 whole entry, looked up): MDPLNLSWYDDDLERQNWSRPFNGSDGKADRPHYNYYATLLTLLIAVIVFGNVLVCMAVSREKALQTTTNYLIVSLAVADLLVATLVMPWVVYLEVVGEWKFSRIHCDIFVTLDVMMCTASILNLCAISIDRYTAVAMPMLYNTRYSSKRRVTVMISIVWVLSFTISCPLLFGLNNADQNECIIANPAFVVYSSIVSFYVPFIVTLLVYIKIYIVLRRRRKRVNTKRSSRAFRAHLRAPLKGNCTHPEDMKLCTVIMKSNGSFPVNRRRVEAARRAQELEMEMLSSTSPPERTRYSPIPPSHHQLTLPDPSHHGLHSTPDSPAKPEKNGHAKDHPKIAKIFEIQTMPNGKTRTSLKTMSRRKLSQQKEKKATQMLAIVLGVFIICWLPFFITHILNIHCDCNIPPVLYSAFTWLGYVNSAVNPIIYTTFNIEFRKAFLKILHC
row,Compound,potentiation
1,O=C(O)CCCC(=O)Nc1ccccc1-n1ccnc1,-9.58% (inactive)
2,CCCCN1C(=S)NC[C@@H]1C(C)CC (some centres undefined),-1.6% (inactive)
3,COc1cccc(CNc2ncc(-c3ccccc3)n2C)c1,-30.3% (inactive)
4,N#Cc1cccc(CSc2nnc(CCCO)n2-c2ccccc2)c1,-7.69% (inactive)
5,CC(C)(C)N(Cc1ccccc1)C(=O)COC(=O)CCc1c[nH]c2ccccc12,10.1% (inactive)
6,CC1C=CCC2C(=O)N(c3cccc(C(=O)N4CCCCCC4)c3)C(=O)C12 (centres undefined),-12.1% (inactive)
7,CN(CC(=O)Nc1ccccc1Cl)C(=O)c1ccccc1SCC(=O)N1CCCC1,-9.34% (inactive)
8,Cc1ccc(-c2cn3cc(C)ccc3n2)cc1,6.89% (inactive)
9,C[C@H]1CN([C@@H](C)CO)C(=O)c2cc(-c3cccc(F)c3)cnc2O[C@@H]1CN(C)S(C)(=O)=O,7.41% (inactive)
10,CC1(C)NC(=O)N(CC(=O)Nc2cc(C(F)(F)F)cc(C(F)(F)F)c2)C1=O,1.66% (inactive)
11,CCCN(CC1CC1)C(=O)COC(=O)c1ccc(C)cc1O,-24.9% (inactive)
12,C=C(C)CSc1nc(N)c2c3c(sc2n1)CCC3,-7.64% (inactive)
13,COc1cc(C(=S)N2CCOCC2)cc(OC)c1OC(=O)c1ccc([N+](=O)[O-])cc1[N+](=O)[O-],136% (active)
14,N/C(=N\OC(=O)N1c2ccccc2Sc2ccccc21)c1ccc(Br)cc1,86.3% (active)
15,CC(=O)NC(C)(C)C1CC=C(C)/C(=N\O)C1 (centres undefined),-2.42% (inactive)
16,CC1(C)CC(=O)C=C(NCCN2CCNCC2)C1,-7.29% (inactive)
17,CC(=O)N1CCN(c2ccccc2NC(=S)NC(=O)c2cc3ccccc3o2)CC1,1.52% (inactive)
18,O=C(NCCc1nnc2ccc(SCC(=O)N3CCOCC3)nn12)c1ccccc1,1.02% (inactive)
19,COc1ccc(C(=O)n2nc(-c3ccc(Cl)cc3)nc2N)cc1OC,-7.87% (inactive)
20,COc1ccc(CCNC(=O)CCn2c(=O)c3ccccc3n(CC(=O)NCC3CCCO3)c2=O)cc1OC (centres undefined),-2.84% (inactive)
21,CCCCC(=O)Nc1nnc(S(=O)(=O)N(C)Cc2ccco2)s1,-7.89% (inactive)
22,CCC(C)c1ccccc1NC(=O)CN(C)CC(=O)Nc1ccccc1SC (centres undefined),1.68% (inactive)
23,Cn1cc(/C=C/C(=O)N2CCCC(C(=O)c3ccc(C(F)(F)F)cc3)C2)cn1 (centres undefined),-1.59% (inactive)

row,Compound,potentiation
1,Cn1ncc2c(N3CCCCC3)nc(NCCCO)nc21,-3.76% (inactive)
2,Cn1c(=NC(=O)c2ccc3c(c2)OCCO3)sc2cc(S(C)(=O)=O)ccc21,-10.1% (inactive)
3,Cc1ccc2c(c1)C(O)(CC(=O)c1cccnc1)C(=O)N2 (centres undefined),-30% (inactive)
4,O=C1NC(=O)C(c2ccc(Cl)cc2)N1 (centres undefined),-7.09% (inactive)
5,CC(C)CCNC(=O)C1CCC(CNc2c(N3CCC(C)CC3)c(=O)c2=O)CC1 (centres undefined),-6.3% (inactive)
6,CC1(C)C(=O)CCC2(C)C1=CCC1C2C(=O)CC2(C)C1CCC2(O)C(=O)CO (centres undefined),-30.8% (inactive)
7,O=C(CCC(=O)N1CCN(S(=O)(=O)c2ccc(Cl)cc2)CC1)NCc1cccc(C(F)(F)F)c1,-1.2% (inactive)
8,Nc1nc(CSc2nnnn2-c2ccccc2)nc(Nc2ccccc2)n1,4.76% (inactive)
9,CCCCn1c(N)c(N(CCC(C)C)C(=O)c2ccc(COc3ccccc3)o2)c(=O)[nH]c1=O,-0.984% (inactive)
10,CC(C)CCNC(=O)c1cccnc1Sc1ccccc1,-21.6% (inactive)
11,COc1ccc(C(=O)O/N=C(\N)Cc2ccc(Cl)cc2Cl)cc1OC,94.6% (active)
12,O=C(N/N=C/c1ccc([N+](=O)[O-])cc1)c1c[nH]c2ccccc12,64.1% (active)
13,C=CCSc1ccc(S(=O)(=O)N2CCN(C)CC2)cn1,-3.17% (inactive)
14,Cc1ccc(Cc2c(-c3ccco3)nc3ccc(Cl)cn23)cc1,-4.9% (inactive)
15,Cc1csc(NC(=O)C2CCCN2C(=O)OCC(C)C)n1 (centres undefined),-5.09% (inactive)
16,CC(Oc1cccc(Cl)c1)C(=O)NC1CC(C)(C)NC(C)(C)C1 (centres undefined),-22.7% (inactive)
17,CC1(C)CCSC(/C=C/c2ccccc2)=N1,-38.8% (inactive)
18,CCC(C)NC(=O)C1CCCN(C(=O)NC2CCCCC2)C1 (centres undefined),2.71% (inactive)
19,CC(C)S(=O)(=O)c1csc(NC(=O)Nc2ccc(Cl)cc2)c1Cl,-6.65% (inactive)
20,O=C(OCC(=O)N(CCc1ccccc1)Cc1ccccc1)c1ccccc1[N+](=O)[O-],-22.2% (inactive)
21,CCOC(=O)c1cc2c(=O)[nH]c(C(Cl)(Cl)Cl)nc2o1,7.93% (inactive)
22,Cc1ccc2cccc(OCCCOc3ccccc3CO)c2n1,-2.17% (inactive)
23,CN(Cc1ccccc1)C(=O)COC(=O)/C=C/c1ccc2c(c1)OCO2,-10.6% (inactive)

row,Compound,potentiation
1,Cc1ccc(S(=O)(=O)N2CCOCC2)cc1C(=O)NC(=S)N(Cc1ccccc1)C(C)C,10.6% (inactive)
2,O=C(Cc1c[nH]c2ccccc12)N/N=C/c1cccc(F)c1,-9.63% (inactive)
3,COc1ccc(C(C)(O)c2nc(-c3ccc(C)c(C)c3)cs2)cc1 (centres undefined),-10.5% (inactive)
4,NC1=NC(c2ccc([N+](=O)[O-])cc2)N(c2ccc(F)cc2)C(N)=N1 (centres undefined),0.113% (inactive)
5,CN1CCC2(CC1)NC(=O)NC2=O,11.5% (inactive)
6,COC(=O)c1cc(Oc2ccc(S(=O)(=O)N3CCOCC3)cc2[N+](=O)[O-])cc(C(=O)OC)c1,-0.101% (inactive)
7,CC(C)Cc1nnc(NC(=O)CCC(=O)Nc2ccc3cn[nH]c3c2)s1,-12.9% (inactive)
8,COc1cccc(NC(=O)C2(C)CCN2Cc2ccccc2Cl)c1 (centres undefined),-7.17% (inactive)
9,O=C(c1cccnc1)N(Cc1ccccc1)C(=O)c1cccnc1,-3.67% (inactive)
10,O=C(Nc1ccccc1F)c1ccc(Cn2cc(Br)cn2)cc1,-6.63% (inactive)
11,Cc1nn(CC(=O)Nc2ccc(C#N)cc2)c(C)c1[N+](=O)[O-],-8.67% (inactive)
12,NC(N)=Nc1nc(-c2ccccc2)c2cc(Cl)ccc2n1,-62.5% (inactive)
13,Cc1cc([N+](=O)[O-])nn1CC(=O)Nc1ccc(Cc2ccncc2)cc1,-10.7% (inactive)
14,Nc1ccc(-n2nncc2-c2ccco2)cc1,-3.62% (inactive)
15,S=C(Nc1cccc(Cl)c1)Nc1ccc2cn[nH]c2c1,60.4% (active)
16,O=C(NC(C(=O)NCCN1CCOCC1)C12CC3CC(CC(C3)C1)C2)C1CCCCC1 (centres undefined),-3.19% (inactive)
17,COc1ccc(N(C(=O)c2cccnc2)S(=O)(=O)c2ccc(OC)c(OC)c2)cc1,0.917% (inactive)
18,Cc1cc(N2CCCC2=O)cc(C)c1S(N)(=O)=O,-18.2% (inactive)
19,NC(Cc1ccc(F)cc1)c1csc(Nc2nncc3ccccc23)n1 (centres undefined),0.276% (inactive)
20,Cc1ccc(OCc2nnc(SC3CCc4ccccc4C3=O)n2C)cc1 (centres undefined),51.4% (active)
21,N/C(=N\OC(=O)c1ccc2c(c1)OCO2)c1ccc(Br)cc1,24.5% (inactive)
22,Cc1ccccc1NC(=O)c1nn(-c2ccc(F)c(F)c2)ccc1=O,-20.8% (inactive)
23,CN(CC(=O)Nc1c(Cl)cccc1Cl)C(=O)CC1OC(=O)c2ccccc21 (centres undefined),-2.61% (inactive)

row,Compound,potentiation
1,CCO[C@@H]1OC(C(=O)NC2CC2)=C[C@H](C)[C@H]1CCCO,-6.01% (inactive)
2,OCC[C@H]1C[C@@H](O)[C@H](O)[C@@]2(OCCc3ccccc32)O1,-8.36% (inactive)
3,O=C1C=C(c2cccc(Br)c2)C[C@@H](c2ccc(F)cc2)C1,-7.26% (inactive)
4,CNc1cnc(-c2cc(OC)c(OC)c(OC)c2)cn1,0.325% (inactive)
5,COc1ccc(C(=O)NCCNc2ccc([N+](=O)[O-])cn2)cc1,-11.5% (inactive)
6,COc1cccc2oc(CCc3ccccc3)cc(=O)c12,-6.37% (inactive)
7,COc1ccc(-c2csc(C(O)c3cccc(Cl)c3)n2)cn1 (centres undefined),-10.4% (inactive)
8,COCCn1c(=NC(=O)c2ccccc2[N+](=O)[O-])sc2cc(S(C)(=O)=O)ccc21,74.4% (active)
9,CCOC(=O)CSc1nnc(NC(=O)C2CC(=O)N(c3ccc(F)cc3)C2)s1 (centres undefined),-2.95% (inactive)
10,COc1ccc(S(=O)(=O)N2CCN(CC(=O)N3CCOCC3)CC2)cc1OC,-5.65% (inactive)
11,Nc1nc(SCC(=O)NCCN2CCOCC2)nc2sc3c(c12)CCC3,-8.51% (inactive)
12,O=C(NCc1cc(F)cc(C(F)(F)F)c1)C1CCC(=O)N(C2CCCC2)C1 (centres undefined),2.66% (inactive)
13,CCCN(CCc1ccccc1)C1CCc2c(O)cccc2C1 (centres undefined),99% (active)
14,CCOc1ccc(N2C(=O)CC(N(CCc3ccc(OC)c(OC)c3)C(=S)Nc3ccccc3)C2=O)cc1 (centres undefined),-3.21% (inactive)
15,CC(C)(C)N1C(=O)c2c(C(=O)OCc3ccccc3)[nH]c(-c3ccccc3)c2C1=O,-2.35% (inactive)
16,CC(C)(C)C1CCc2c(sc3nc(SCC(N)=O)nc(N)c23)C1 (centres undefined),58.8% (active)
17,CN1OC[C@@H]2CN(C(=O)C(C)(C)C)[C@H](c3ccc(-n4ccnc4)cc3)C[C@@H]21,-5.65% (inactive)
18,COc1ccc(OC)c(S(=O)(=O)N2CCCC(C(=O)N3CCC(C(N)=O)CC3)C2)c1 (centres undefined),7.76% (inactive)
19,COC(=O)c1cccnc1NC(=S)NC(C)C,2.31% (inactive)
20,CS(=O)(=O)c1sc(C(=O)NC(=S)Nc2ccc(OC(F)(F)F)cc2)c2c1C=CCC2,-5.92% (inactive)

# From PubChem BioAssay AID624464 (National Center for Advancing Translational Sciences (NCATS), 2012)
